ChEMBL document CHEMBL4513146, “CO-ADD screening of Karazin Kharkiv National University (Ukraine) compounds”
Entries with a potency or affinity are not part of this list.

Experiments:
[1] = test system: Staphylococcus aureus; conditions: Concentration 32 ug.mL-1;; ASSAY_TEST Inhibition of Bacterial Growth; detection method Absorption (OD600); MEDIA CAMHB; plate type 384well; NBS; CORNING #3640; time 18 hr
[2] = test system: Escherichia coli; conditions: Concentration 32 ug.mL-1;; ASSAY_TEST Inhibition of Bacterial Growth; detection method Absorption (OD600); MEDIA CAMHB; plate type 384well; NBS; CORNING #3640; time 18 hr

Row | SMILES | Inhibition [1] [%] | Inhibition [2] [%]
1 | CSc1ccc(CNC(=O)Cn2nc3c(Oc4ccc(C)cc4)nccn3c2=O)cc1 | -14.59 | -5.13
2 | O=C(Cn1nc2ccc(Sc3ccccc3)nn2c1=O)Nc1ccc(F)c(Cl)c1 | 8.3 | -2.75
3 | O=c1c2nnc(SCc3cccc(F)c3)n2ccn1-c1ccc(Br)cc1 | 15.11 | -3.12
4 | COc1cc(NC(=O)CSc2nnc3c(=O)n(-c4cccc(OC)c4)ccn23)cc(OC)c1 | 2.57 | -9.3
5 | COc1cc(NC(=O)Cn2nc3n(CCc4ccccc4)c(=O)c4ccccc4n3c2=O)cc(OC)c1 | 8.09 | -2.27
6 | NC(=O)CSc1nnc2c(=O)n(-c3ccc(F)cc3)ccn12 | 22.03 | 3.06
7 | CCC(Sc1nnc2c(=O)n(-c3cccc(OC)c3)ccn12)C(=O)Nc1cc(OC)ccc1OC (configuration not stated) | -1.04 | -13.69
8 | O=C(CSc1nnc2c3cc(-c4ccc(F)cc4)nn3ccn12)NCc1ccccc1Cl | 1.62 | -6.39
9 | Cc1c(Cl)cccc1-n1ccn2c(=O)n(Cc3ccccc3Cl)nc2c1=O | -12.86 | -11.83
10 | Cc1ccc(NC(=O)CSc2nc3ccccc3n3cnnc23)c(Br)c1 | -13.31 | -9.92
11 | O=C(Cn1nc2c3sc(N4CCCC4)nc3ncn2c1=O)Nc1ccccc1Br | 3.7 | -11.75
12 | COc1ccccc1-n1ccn2c(SCc3ccccc3Cl)nnc2c1=O | 15.04 | -4.4
13 | CCc1nnc2c(SCC(=O)Nc3ccc(Cl)cc3)nc3ccccc3n12 | 15.07 | 2.66
14 | Cc1ccc(NC(=O)Cn2c(=O)c3nnc(C(C)C)n3c3ccccc32)cc1 | -2.26 | 0.43
15 | COc1ccc2[nH]cc(C(=O)CSc3nnc4c(=O)n(-c5cccc(Cl)c5C)ccn34)c2c1 | 18.84 | 2.67
16 | O=c1c2sccc2n2c(=O)n(Cc3c(F)cccc3Cl)nc2n1CCc1ccccc1 | 3.01 | -6.52
17 | CCCCc1ccc(NC(=O)Cn2nc3c(N4CC(C)CC(C)C4)nccn3c2=O)cc1 (configuration not stated) | -4.53 | -8.88
18 | CCOC(=O)c1ccc(NC(=O)Cn2nc3c(SCc4ccc(Cl)cc4)nccn3c2=O)cc1 | -2.95 | -14.83
19 | CCOc1ccc(-n2ccn3c(SCC(=O)Nc4cc(OC)cc(OC)c4)nnc3c2=O)cc1 | 7.49 | -3.15
20 | O=C(Cn1nc2c3cc(-c4ccc(F)cc4)nn3ccn2c1=O)NCc1ccccc1Cl | 7.18 | -0.1
21 | COc1cccc(-n2ccn3c(SCC(=O)N4CCN(c5ccc(F)cc5)CC4)nnc3c2=O)c1 | 6.4 | -17.03
22 | Cc1ccc(NC(=O)Cn2nc3c(N4CCCC(C)C4)nccn3c2=O)cc1C (configuration not stated) | -5.07 | -2.82
23 | O=S(=O)(c1cccn2cnnc12)N(Cc1ccc(F)cc1)c1ccc(F)cc1 | 8.29 | -3.31
24 | COc1ccc(NC(=O)CSc2nnc3c(=O)n(-c4ccc(Br)cc4)ccn23)cc1 | 5.23 | 2.74

Row | SMILES | Inhibition [1] [%] | Inhibition [2] [%]
25 | Cc1cccc(NC(=O)Cn2nc3c4cc(-c5ccc(Cl)cc5)nn4ccn3c2=O)c1C | 5.13 | -1.29
26 | COc1ccc(NC(=O)Cn2nc3c4cc(-c5ccc(C)c(C)c5)nn4ccn3c2=O)cc1 | 11.77 | -2.93
27 | O=C(Cn1nc2c(Oc3ccccc3)nccn2c1=O)Nc1ccc(F)cc1Cl | 2.27 | -4.59
28 | Cc1cccc(Oc2nc3ccccc3n3c(=O)n(CC(=O)Nc4cccc(C#N)c4)nc23)c1C | -4.2 | -5.56
29 | Cc1ccc(Oc2nccn3c(=O)n(CC(=O)Nc4ccc(Br)cc4F)nc23)cc1 | 5.87 | -0.38
30 | CC(=O)c1ccc(NC(=O)Cn2c(=O)c3nnc(C(C)C)n3c3ccccc32)cc1 | 5.44 | -3.86
31 | Cc1nnc2c(=O)n(CC(=O)Nc3ccc(Cl)cc3)c3ccccc3n12 | 6.71 | 2.85
32 | Cc1ccc(C)c(NC(=O)Cn2nc3c(N4CCCC(C)C4)nccn3c2=O)c1 (configuration not stated) | -2.35 | -6.19
33 | Cc1ccc(Cl)cc1NC(=O)CSc1nnc2c(=O)n(-c3ccccc3)ccn12 | 7.91 | -1.12
34 | Cc1cccc(C)c1NC(=O)Cn1nc2c(Sc3ccccc3)nccn2c1=O | -0.19 | -13.17
35 | CCc1nnc2c(S(=O)(=O)N(Cc3cccc(OC)c3)c3ccc(F)cc3)cccn12 | -5.69 | -8.61
36 | CCc1nnc2c(SCC(=O)Nc3ccc(OC)c(Cl)c3)nc3ccccc3n12 | 9.23 | 5.47
37 | CC(C)(C)S(=O)(=O)c1ccc2nn(CC(=O)Nc3ccc4c(c3)OCO4)c(=O)n2n1 | 14.6 | 0.97
38 | CC(C)CCNC(=O)Cn1nc2n(Cc3cccs3)c(=O)c3sccc3n2c1=O | 3.31 | -5.47
39 | COC(=O)c1cccc(NC(=O)Cn2nc3ccc(-c4ccccc4)nn3c2=O)c1 | -7.92 | -13.96
40 | CCc1nnc2c(S(=O)(=O)N(Cc3cccc(F)c3)c3cccc(C)c3)cccn12 | 12.77 | -0.95
41 | COC(=O)c1ccc(CN(c2cccc(F)c2)S(=O)(=O)c2ccc3nncn3c2)o1 | 9.42 | -3.46
42 | Cc1cccc(Cn2nc3n(CCc4ccccc4)c(=O)c4sccc4n3c2=O)c1 | -3.57 | -0.08
43 | Cc1ccc(NC(=O)CSc2nc3ccccc3n3c(C)nnc23)cc1C | -20.91 | -12.4
44 | Cc1ccc(Cl)cc1NC(=O)CSc1nnc2ccc(C(=O)Nc3cccc(F)c3)cn12 | 14.11 | 0.94
45 | CCc1ccc(N(Cc2ccc(F)cc2)S(=O)(=O)c2cccn3c(CC)nnc23)cc1 | 19.9 | -4.69
46 | COC(=O)c1ccc(NC(=O)Cn2nc3c(Oc4ccccc4)nccn3c2=O)cc1 | 1.06 | -10.41
47 | COc1ccc(NC(=O)c2ccc3nn(CC(=O)Nc4cc(Cl)ccc4OC)c(=O)n3c2)cc1 | 7.85 | -6.87
48 | CC1CCCN(c2nccn3c(=O)n(CC(=O)Nc4ccc(F)cc4F)nc23)C1 (configuration not stated) | -0.93 | -3.03

Row | SMILES | Inhibition [1] [%] | Inhibition [2] [%]
49 | CN(C(=O)Cn1nc2n(Cc3ccco3)c(=O)c3sccc3n2c1=O)c1ccccc1 | 0.44 | -5.3
50 | CCOc1ccc(NC(=O)Cn2nc3ccc(-c4ccccc4)nn3c2=O)cc1 | 5.36 | -5.9
51 | COc1ccc(C(=O)CSc2nnc3c(=O)n(-c4ccc(F)cc4)ccn23)cc1OC | 16.25 | -2.12
52 | Cc1ccc(NC(=O)Cn2nc3c4cc(-c5ccc(C)c(C)c5)nn4ccn3c2=O)c(Cl)c1 | 9.28 | -1.41
53 | CCOc1ccc(-n2ccn3c(SCC(=O)Nc4ccc(C)cc4Cl)nnc3c2=O)cc1 | 8.62 | -1.13
54 | COc1ccc(-c2cc3c4nnc(CCC(=O)NCc5ccc(OC)cc5OC)n4ccn3n2)cc1 | 16.19 | 5.82
55 | CCc1nnc2c(S(=O)(=O)N(Cc3cccc(OC)c3)c3ccccc3)cccn12 | 13.09 | -2.65
56 | Cc1ccc(-c2ccc3nn(CC(=O)N4CCN(c5ccccc5)CC4)c(=O)n3n2)cc1C | 8.01 | 2.66
57 | COc1cccc(-n2ccn3c(SCC(=O)Nc4ccc(OC)c(OC)c4)nnc3c2=O)c1 | 14.09 | -2.6
58 | COc1cc(NC(=O)CSc2nnc3c(=O)n(-c4cccc(F)c4)ccn23)cc(OC)c1 | 10.57 | -3.07
59 | COc1ccc(-c2cc3c4nnc(SCC(=O)N(C)c5ccccc5)n4ccn3n2)cc1 | -6.7 | -0.99
60 | COc1ccc(-c2cc3c4nnc(SCC(=O)Nc5ccccc5Cl)n4ccn3n2)cc1 | -12.96 | -8.41
61 | O=C(CSc1nnc2c(=O)n(-c3ccc(F)cc3)ccn12)N1CCN(c2ccc(F)cc2)CC1 | 9.4 | -2.88
62 | Cc1ccc(NC(=O)CSc2nnc3n(CC4CCCO4)c(=O)c4sccc4n23)cc1F (configuration not stated) | 4.36 | -6.16
63 | O=C(CSc1nc2ccccc2n2cnnc12)Nc1cc(C(F)(F)F)ccc1Cl | 6.84 | -4.72
64 | CCOC(=O)c1ccc(NC(=O)Cn2nc3c(SC4CCCCC4)nccn3c2=O)cc1 | 5.44 | -5.89
65 | CCCCOc1ccc(-c2cc3c4nnc(SCC(=O)Nc5cc(C)ccc5C)n4ccn3n2)cc1 | -14.19 | -10.44
66 | O=C(Cn1nc2c3c4c(sc3ncn2c1=O)CCCC4)NCc1ccc(F)cc1 | 8.69 | -4.83
67 | CCc1nnc2c(SCC(=O)Nc3ccc(C(=O)OC)cc3)nc3ccccc3n12 | 1.34 | -1.9
68 | CCOc1ccc(-n2ccn3c(SCC(=O)Nc4cccc(CC)c4)nnc3c2=O)cc1 | -2.86 | -8.29
69 | COc1cccc(-n2ccn3c(SCC(=O)Nc4ccccc4Cl)nnc3c2=O)c1 | 11.46 | -4.64
70 | CCOc1ccc(-n2ccn3c(SCc4cccc(C(F)(F)F)c4)nnc3c2=O)cc1 | 18.58 | 1.02
71 | Cc1ccc(NC(=O)CSc2nnc3c(=O)n(-c4ccc(C)c(C)c4)ccn23)c(Cl)c1 | 11.19 | -1.65
